Rows were chosen to be rich in hits. Some 4.5% of all compounds tested hit in one or more screens of this group.
BJeLR lethal: kills HRASV12-expressing BJeLR cells | BJeLR (HRASV12) viability, CellTiter-Glo ATP luminescence, 48 h | inhibition, % (test concentration not listed) | 300,000 compounds, 0.17% hits; in the data active = inhibition above about 50%; inconclusive = no clear call, values can overlap the other calls
PrPC surface inh: reduces human prion protein on the cell surface; inhibition, % at 13.8 µM; P04156; 370,000 compounds, 0.43% hits; cell surface PrPC, TR-FRET read-out; in the data active = inhibition above about 24%; note: 0% = median of the test wells and 100% = reference compound wells
PfHsp40 yeast: compounds rescuing yeast from Plasmodium falciparum HSP40 toxicity. 340,000 compounds, 0.68% hits. growth rescue, % at 12.5 µM. S. cerevisiae expressing PfHsp40, growth rescue, ATP luminescence. AID 504582; in the data active = growth rescue above about 28%, passing the limit was not always enough; inconclusive = no clear call, values can overlap the other calls;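 note: yeast W303a lacking pdr1 and pdr3 grown in galactose medium; growth measured after three days at 30 °C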
PrP 5UTR inh: inhibition of PrP 5' UTR reporter expression; cell-based PrP 5' UTR mRNA reporter, plate reader; inhibition, % (concentration not given with the values); 340,000 compounds, 0.35% hits; in the data active = inhibition above about 52%; note: 0 = median of the neutral control wells
GDH-TPI counter-1: counter-screen for M. tuberculosis FBA inhibitors: GDH-TPI coupled enzymes | 360,000 compounds, 1.2% hits | inhibition, % at 4.8 µM | GDH-TPI coupled enzyme counterscreen, NADH absorbance; in the data active = inhibition above about 30%;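 note: 0% = DMSO wells and 100% = wells lacking the enzyme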
Mtb FBA inh: inhibits M. tuberculosis FBA enzyme. purified M. tuberculosis FBA, fluorescence read-out. inhibition, % at 1 µM. 360,000 compounds, 2.3% hits. AID 588726;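 note: 0% = vehicle and 100% = reference inhibitor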
Target sequence (P9WQA3 whole entry, looked up): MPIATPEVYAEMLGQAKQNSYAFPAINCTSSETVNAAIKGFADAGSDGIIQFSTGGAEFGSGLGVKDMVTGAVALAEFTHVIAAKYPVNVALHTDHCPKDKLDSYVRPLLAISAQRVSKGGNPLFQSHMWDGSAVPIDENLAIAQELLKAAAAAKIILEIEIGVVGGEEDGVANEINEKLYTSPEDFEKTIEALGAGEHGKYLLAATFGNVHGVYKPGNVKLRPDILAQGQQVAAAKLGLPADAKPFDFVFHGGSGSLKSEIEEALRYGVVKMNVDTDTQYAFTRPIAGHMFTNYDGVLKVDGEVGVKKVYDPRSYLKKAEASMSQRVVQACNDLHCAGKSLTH
Mtb FBA confirm: Mtb FBA inhibition, confirmed | inhibition, % at 1 µM | shares compounds with Mtb FBA inh | AID 651616 | purified M. tuberculosis FBA, fluorescence read-out | 5,600 compounds, 78% hits;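 note: 0% = vehicle wells and 100% = reference inhibitor wells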
GDH-TPI counter-2: GDH-TPI inhibition counter-screen for FBA inhibitors | shares compounds with Mtb FBA inh | GDH-TPI coupled enzyme counterscreen, fluorescence | inhibition, % at 1 µM | 5,600 compounds, 81% hits | AID 652141; in the data active = inhibition above about 10%
GDH-TPI DR: counter-screen for M. tuberculosis FBA inhibitors: GDH-TPI dose response; shares compounds with Mtb FBA inh; GDH-TPI coupled enzyme assay, fluorescence, artifact counterscreen; IC50, µM; 170 compounds, 79% hits; AID 652145; call rule not given here
Active calls of the source: *; ? = inconclusive; . = not tested or not shown; + = active, no number. Cut-off read from the data, not from the text of the source, unless noted: active = inhibition above about 27%; inactive = the rest.

SMILES	BJeLR lethal	PrPC surface inh	PfHsp40 yeast	PrP 5UTR inh	GDH-TPI counter-1	Mtb FBA inh	Mtb FBA confirm	GDH-TPI counter-2	others
C[C@]12c3[nH]c4cc(-c5ccco5)ccc4c3CCN1C(=O)[C@@H](CC(=O)NCCN1CCOCC1)C[C@@H]2C(=O)N1CCOCC1	.	-6	0	-8	11	46*	+	+
Cc1cc2nc(-c3ccc(SCC(=O)N4CCOCC4)nc3)[nH]c2cc1C	11	-4	0	-28	31*	54*	57*	50*
COC(=O)c1cc2c(=O)c3ccccc3oc2nc1/C=C/N(C)C	4	-15	0	-61	3	32*	98*	64*
O=C1Cn2c(nc3ccccc32)-c2ccccc2N1	0	8	-2	-5	7	4	.	.
COc1cc(-c2nc3ccc(C)cn3c2NCc2ccccc2)ccc1-c1cccc(Cl)c1	.	3	-2	-12	9	40*	8	-2
COC(=O)[C@]12C[C@H](CC(=O)N3CCCCC3)C(=O)N(Cc3ccc4c(c3)OCO4)C1=C[C@H](C(C)C)O[C@@H]2C1CC1	.	17	.	.	.	.	.	.
Cc1ccccc1Cn1cc(CN2[C@@H](CC(C)C)COc3cc(Br)ccc3S2(=O)=O)nn1	.	-3	.	.	.	.	.	.
Cc1c(OCC(=O)N(C)C)ccc2c3c(c(=O)oc12)CCCCC3	0	-4	-2	-9	16	88*	1	-4
COc1ccc(OC)c(/C=N/NC(=O)CCc2n[nH]c(=O)[nH]c2=O)c1	-8	-5	0	-5	13	60*	119*	87*
C[C@]12c3[nH]c4cc(-c5ccco5)ccc4c3CCN1C(=O)[C@@H](CC(=O)NCCCn1ccnc1)C[C@@H]2C(=O)N1CCOCC1	.	.	0	-20	10	28*	-6	-5
COc1ccc(-c2nc(-c3ccc(Br)o3)no2)cc1OC	4	-6	1	-60	2	1	.	.
Cc1ccc(C(=O)OCC(=O)NC2CCCCC2)s1	0	-4	2	-12	-3	4	.	.
CSc1nnc(-c2sc(-c3ccccc3)nc2C)n1C	-1	-3	-3	-12	12	54*	10	6
CCCCn1c(=NC(=O)c2ccc3c(c2)OCO3)c(C#N)cc2c(=O)n3cccc(C)c3nc21	.	-4	0	-8	-2	77*	+	+
COc1ccc(-n2c(N)c(C(=O)NCC3CCCO3)c3nc4ccccc4nc32)c(OC)c1 (stereo not given)	0	-18	0	-9	15	104*	73*	71*
Nc1c(C(=O)OCc2ccccc2)c2nc3ccccc3nc2n1Cc1cccs1	10	6	0	-31	9	51*	168*	150*
Cc1cc(=O)oc2cc(OCC(=O)OC(C)C(=O)Nc3ccc(S(N)(=O)=O)cc3)ccc12 (stereo not given)	.	6	0	-34	18	33*	82*	66*
CSc1ccc(C=Nn2c(-c3cc(C)[nH]n3)n[nH]c2=S)cc1	.	-4	.	.	.	.	.	.
N#Cc1cccc(NC(=O)OC2CC3CC2[C@H]2CCCCN2C3)c1 (stereo not given in full)	.	5	.	.	.	.	.	.
O=C(N/N=C/c1ccncc1)c1cnccn1	-1	-19	-1	-2	4	6	.	.
CC1(C)Oc2ccc3ccc(=O)oc3c2/C(=C/NNC(N)=S)C1=O	2	-1	0	0	14	28*	+	197*
Cc1cccc(NC(=O)c2cc(-c3ccccn3)nc3ccccc23)c1C	-1	-1	1	-14	4	-1	.	.
O=C(CSc1nc(Cc2ccccc2)nc2ccccc12)Nc1nc2c(s1)CCCC2	2	4	1	-34	3	-7	.	.
Cc1cc(NC(=O)CN2CCN(c3ccc(O)cc3)CC2)no1	-12	-8	0	-16	2	0	.	.
Cc1ccc(SCCNC(=O)c2ccccc2)cc1	-9	3	8	-26	3	2	.	.
SMILES	BJeLR lethal	PrPC surface inh	PfHsp40 yeast	PrP 5UTR inh	GDH-TPI counter-1	Mtb FBA inh	Mtb FBA confirm	GDH-TPI counter-2	others
COc1ccc(/C=N/NC(=O)c2ccc3c(c2)OCO3)cc1	6	7	-1	-13	20	-6	.	.
O=C1CCCC2=C1C(c1ccncc1)Nc1ccccc1N2 (stereo not given)	8	-3	-1	-15	24	9	.	.
CC(c1cccs1)N(Cc1ccco1)C(=S)Nc1ccc(F)c(Cl)c1 (stereo not given)	6	3	0	-6	-5	38*	+	144*
COC(=O)[C@]12C[C@H](CC(=O)NCc3cccs3)C(=O)N(Cc3ccco3)C1=C[C@H](C(C)(C)C)O[C@@H]2C	.	-2	.	.	.	.	.	.
O=C(COc1ccc2c3c(c(=O)oc2c1)CCC3)NCCCN1CCOCC1	-8	1	-1	-23	12	15	.	.
COc1ccc(-c2nc(C#N)c(NCc3ccc(F)cc3)o2)cc1OC	4	10	14	-16	10	103*	74*	55*
c1cncc(CNc2cccc(-c3nc4ccccc4[nH]3)c2)c1	5	0	0	-72	8	48*	0	-3
CCN(CC)CCOC(=O)c1ccccc1Br	-9	-2	0	-4	2	3	.	.
CCCCC1OC23CCCCC2C(C#N)(C#N)C1(C#N)C(=N)O3 (stereo not given)	-2	-3	-1	-3	-15	45*	64*	51*
O=c1nc2c(-c3ccccc3F)n[nH]n2c2ccccc12	-3	-7	0	-48	-2	49*	77*	57*
Nc1nnc(/C=C/c2ccccc2Cl)s1	3	-6	-1	-25	6	28*	15	0	GDH-TPI DR=3.9*
CCN(CC)CCNC(=O)c1ccc(NC(=O)c2ccc(F)cc2F)cc1	-8	-8	0	-13	4	-3	.	.
CCCc1cc(=O)oc2cc(C)cc(OCC(=O)N3C[C@H]4C[C@@H](C3)c3cccc(=O)n3C4)c12	.	-3	.	.	10	42*	167*	127*
S=c1[nH]nc(-c2cccs2)n1Cc1ccccc1	4	-9	1	-12	-1	28*	86*	59*
COc1ccc(-c2nc(C(=O)NCC3CCCO3)cc3c2[nH]c2ccccc23)cc1 (stereo not given)	-8	15	15	-24	9	30*	+	+
CCOC(=O)C(=O)C1=CN(Cc2ccccc2)C=C(C#N)C1	-7	-4	1	-5	16	29*	98*	70*
Cc1ccc2nc(-c3ccco3)c(Cc3cccc(F)c3)n2c1	.	6	.	.	.	31*	+	138*

Compound activity: PubChem, several laboratories
